{
  "source": "PubChem BioAssay AID1508600",
  "about": "(Functional Genomics Laboratory (NCATS/FGL), 2020)",
  "note": "Among all 53,000 sequences or so, about 3,700 (7%) were called active. Shown is part of a subset that was picked to be rich in actives. Unmarked numbers belong to inactive results.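 Rule for the calls: active = gene knockdowns whose robust z-score for IL-1 alpha signal is at least 2 or at most -2, so actives lie on both sides; inactive = the rest.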",
  "data": [
    {"assay": "Components of the Cytosolic LPS Sensing Pathway: Gene Identification via Genome-wide siRNA Screen;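 note: robust z of the log signal after scaling to non-targeting control siRNA wells of the plate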", "settings": "RAW264.7 macrophages, IL-1a HTRF, actives lie on both sides, screened at 100 nM (by protocol), cells primed 5 h with Pam3CSK4 first", "in_short": "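Mouse macrophage line RAW264.7 is transfected with siRNA (100 nM final), grown 48h, primed with TLR ligand Pam3CSK4 5 h and given intracellular LipidA 24 h. IL-1a in supernatant is read by HTRF and viability by luminescence.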", "values": [
      {"sequence": "GGAAAUGUGGUAAUUCCGATT against Cd44", "z-score": 0.256},
      {"sequence": "GCGCAAUACGUGGGUUUGUTT against Shisal2b", "z-score": 0.254},
      {"sequence": "GCACAUGCAUGGCUCUAAGTT against Hinfp", "z-score": 0.779},
      {"sequence": "GCUGGAAGAAAACUUCUAUTT against Jade2", "z-score": "2.49 (active)"},
      {"sequence": "GGAGAAGAACUAAAACUUATT against Bbs7", "z-score": 0.846},
      {"sequence": "GCCGGAAGAUAAGGCUCAUTT against Gap43", "z-score": "-2.2 (active)"},
      {"sequence": "GGAUAUCCUUUCAAUAGAATT against Mcf2", "z-score": -0.225},
      {"sequence": "GGUUGGAAAUUGGACAGGATT against Col6a3", "z-score": "2.22 (active)"},
      {"sequence": "GCACUCAAAUGGUAGAUUCTT against Socs6", "z-score": -0.315},
      {"sequence": "CCCAAGGUCCAGUUUGAUGTT against Mettl17", "z-score": "-2.42 (active)"},
      {"sequence": "CGAGAGCAUUAAUUACUUCTT against Sulf1", "z-score": 0.621},
      {"sequence": "GGGAGAUGUAUGCUUGCUCTT against Evi2a", "z-score": 0.934},
      {"sequence": "GCUUGAUUAGGUAGGAAUATT against Stk32a", "z-score": -0.388},
      {"sequence": "GGAGAUCGACCUGUCUAUGTT against Cep164", "z-score": 0.988},
      {"sequence": "GGCCUCAUCUUGAAUAUUUTT against Hsd17b3", "z-score": -1},
      {"sequence": "CCAUCCUUCCGAAAGACGATT against Lcn10", "z-score": 0.465},
      {"sequence": "GGAAGACCAGCAGUUAAGATT against Grb10", "z-score": -1.56},
      {"sequence": "GCCAAUAGUAACCAGCCAGTT against Prkab1", "z-score": "-2.07 (active)"},
      {"sequence": "GCGGCAGUAAAUUGUGAGGTT against Grin3b", "z-score": 1.4},
      {"sequence": "GCAUGAUUACCAGAACCACTT against Fcgr2b", "z-score": 0.225},
      {"sequence": "GGCCAACUCACCUUUCUAGTT against D630023F18Rik", "z-score": 1.84},
      {"sequence": "GUACCUCUACUAUUCCUUUTT against Krtap5-2", "z-score": -0.13},
      {"sequence": "GGAACUCUCAAGAGAGAAUTT against Dnajc14", "z-score": 0.233},
      {"sequence": "GCUGUAUCCAGCUUUUCGGTT against Tcf3", "z-score": -0.43},
      {"sequence": "CCAACAAAAGCCUAUUCGGTT against Hsh2d", "z-score": -0.169},
      {"sequence": "CGGCAGAUGCAUUCAGGAUTT against Ccdc125", "z-score": 0.0172},
      {"sequence": "CCAGACCAUUAACUUGAUUTT against Lsm8", "z-score": -0.739},
      {"sequence": "GGUGACAAACCGAUACUUGTT against Cope", "z-score": -0.966},
      {"sequence": "CCAGUUGAGUCACUUACUGTT against Borcs7", "z-score": 0.667},
      {"sequence": "GGUUUGUUUGUUUUUUGGUTT against Ajuba", "z-score": "2.96 (active)"},
      {"sequence": "GGAGACUGAGGAAGAAUCUTT against Atcay", "z-score": -0.302},
      {"sequence": "GCCUUUGCACAGUUUGGACTT against BC002059", "z-score": -1.13},
      {"sequence": "GCACAGUUGGCAACCUUUATT against S100a9", "z-score": -0.029},
      {"sequence": "GGUAUGCUCUCUGUUGACUTT against Olfr922", "z-score": 0.472},
      {"sequence": "CCAACCUCCCAUUCUGAAUTT against Ttc22", "z-score": 1.71},
      {"sequence": "GGCACUGUAAAUGUACUCATT against Rbak", "z-score": "-2.54 (active)"},
      {"sequence": "GGACUGAAGUCCUUGACACTT against Lgi3", "z-score": -1.46},
      {"sequence": "GGAAAGCACCCAAGAAAUGTT against Gspt1", "z-score": -0.915},
      {"sequence": "GGAGUUUCUGGAAUGCAGGTT against Sec22c", "z-score": 0.741},
      {"sequence": "GCCAGUCAGAUGUACAGUCTT against Pbx1", "z-score": "3.28 (active)"},
      {"sequence": "GGCUGGUUACCUGCAUAAGTT against Sh3bp2", "z-score": 0.225},
      {"sequence": "GCCCAAUCAAAAAAUGGUGTT against Zyx", "z-score": -0.0505},
      {"sequence": "GGUUAUGAAACUGAGAAAGTT against Mid2", "z-score": -0.0195},
      {"sequence": "GGGACUGUACUCAUUUCUATT against Rnf138rt1", "z-score": -0.67},
      {"sequence": "CCUGCUAAACCUGGACCAUTT against Hic1", "z-score": 1.61},
      {"sequence": "GGACGGCAAAUUUGGUUUCTT against Mmp9", "z-score": 1.28},
      {"sequence": "GGAACAAGGCUUUUUCCACTT against Olfr481", "z-score": 0.566},
      {"sequence": "GGAAUACCAGGCCUUCCUUTT against B4galnt1", "z-score": -0.886},
      {"sequence": "GGAUACGAUCCAGUGUGCCTT against Lyzl4", "z-score": 1.04},
      {"sequence": "GCGGGAGUACUACGUCAAUTT against Reps2", "z-score": "-2.07 (active)"},
      {"sequence": "GGUCUUACCAACAGAACCCTT against Rad51ap1", "z-score": 1},
      {"sequence": "GGAAAUCUUUGAGUUUGAATT against Clca1", "z-score": -0.0578},
      {"sequence": "GGACUCAGAAGAAAUGGACTT against Osbpl6", "z-score": 0.109},
      {"sequence": "GGACGUGGGCUCUCUAGAUTT against S100a13", "z-score": 1.81},
      {"sequence": "GGGUAAACUGUGGAGAAAUTT against Fam214b", "z-score": -0.833},
      {"sequence": "GCACGGAGCCAAAUAAUCUTT against Rpl28", "z-score": "2.07 (active)"},
      {"sequence": "GGUAGAUUAUAGCAAAAUGTT against Ik", "z-score": "-2.23 (active)"},
      {"sequence": "GGAACUAUACCAAAGGCAATT against Cfap65", "z-score": -0.198},
      {"sequence": "GCCGAUGACACUAUCUACCTT against Cryz", "z-score": 0.465},
      {"sequence": "CGUAUACUGUGAUUGAUAUTT against Lcn5", "z-score": -0.647},
      {"sequence": "GGUUACGAAGAUUAAUGUGTT against Crk", "z-score": 1.27},
      {"sequence": "GGAAAAAGAGGAUGAGUGCTT against Gm4861", "z-score": "2.01 (active)"},
      {"sequence": "GGUCCUGGACAAAGUGUUUTT against Tubgcp5", "z-score": "2.48 (active)"},
      {"sequence": "CGUGAUGAAUGAGAAUAACTT against Maea", "z-score": 0.584},
      {"sequence": "GAACGGGUUACCAUGUGGUTT against Xkr9", "z-score": 0.546},
      {"sequence": "GGUUCUAAAUCAGAAGUGCTT against Tyw5", "z-score": "-2.08 (active)"},
      {"sequence": "GGGCAUGGGAUUUAAUUCUTT against Dnajc11", "z-score": 1.54},
      {"sequence": "GGAAUGCAGCCAUCCUAUCTT against Mia", "z-score": 0.0985},
      {"sequence": "GGCAAAUAUUCAGUUUGGATT against Scarb2", "z-score": -0.00406},
      {"sequence": "CCAUCUGCAUCAAGAGAAATT against Kirrel2", "z-score": 0.709},
      {"sequence": "GGAUAAGGAGAUGAAUUCCTT against Aard", "z-score": 1.01},
      {"sequence": "CCAAAGGUUACCAGGAAGCTT against Pcsk4", "z-score": 0.124},
      {"sequence": "GGAUGAUGCCCGAAAGAACTT against Zfp536", "z-score": "-4.55 (active)"},
      {"sequence": "GGUCUUCUCCAAGAUCUUCTT against Cyp26b1", "z-score": 1.03},
      {"sequence": "GCUCGUGUCAGAACCGAUGTT against Rwdd3", "z-score": "2.39 (active)"},
      {"sequence": "GGAACUGCCCAGUUCUUAATT against Ppan", "z-score": 0.424},
      {"sequence": "GGACUAAAUAGGUUUACCATT against Alx1", "z-score": 1.26},
      {"sequence": "GGACAAACCUUGGAAGAUUTT against Ccdc166", "z-score": -0.24},
      {"sequence": "CCUUGAACGAGAGUGCAUUTT against Pros1", "z-score": -0.798},
      {"sequence": "GGCUAAUGGACAAAAAAUUTT against Pacrgl", "z-score": 0.28},
      {"sequence": "GGUGCACUUUGAAUCAGGGTT against Uchl4", "z-score": 0.91},
      {"sequence": "GGCUGGCUAUAAGAAAAAATT against Mrpl35", "z-score": -0.646},
      {"sequence": "GGUAACUUCAUGUGCAGCATT against Ldlrad3", "z-score": -1.71},
      {"sequence": "GCACAGAAAUAUUAAAGUCTT against Foxp4", "z-score": -1.7},
      {"sequence": "GGAGCUUUCUCAGAGGUGUTT against Camk1g", "z-score": -1.47},
      {"sequence": "GCGGGUUUAUUGUCUAGAATT against Mfn2", "z-score": 0.669},
      {"sequence": "GGCUCUCUGGCUUACUAAGTT against Mrpl37", "z-score": 1.09},
      {"sequence": "GCAUUGUCAUGAUACAACATT against Fem1b", "z-score": 0.793},
      {"sequence": "GCCUUACAUGAGCCCAUGUTT against Olfr550", "z-score": -1.96},
      {"sequence": "GGGAGUUUCCAGAUGUUUUTT against Gclm", "z-score": 0.0729},
      {"sequence": "GCCAGUUAUCACUUAACCCTT against Cmc1", "z-score": -0.514},
      {"sequence": "CCAAUUGCUAAUCCUUUGUTT against Pin1", "z-score": 1.52},
      {"sequence": "GGCACAUUCAACAACAUUUTT against Zfp592", "z-score": 1.61},
      {"sequence": "GCGCAAUGACGAUAAACUCTT against Sema3f", "z-score": 0.534},
      {"sequence": "GGAUUUGGCUAUAUCAACATT against Rfc2", "z-score": -1.56},
      {"sequence": "GGAGUAGUAGCUAUUAUAUTT against Kctd9", "z-score": 1.89},
      {"sequence": "GGCACUGGGCAAACAUUAATT against Ptprcap", "z-score": 1.09},
      {"sequence": "ACGAUAUGUUGACCUUGGCTT against Cyp2c67", "z-score": -0.274},
      {"sequence": "GGAAGACUUUCUGGACAUATT against Sgk2", "z-score": "2.44 (active)"},
      {"sequence": "GGUUUUCUAGUUUGAGUUUTT against Atp1b2", "z-score": 1.29},
      {"sequence": "CGUGGUUCCUCUUUGGUGUTT against Kcnj10", "z-score": -0.217},
      {"sequence": "GCAGGCAUCGUGUUUACCATT against Cdh20", "z-score": 1.86},
      {"sequence": "GGAGCUCAUUAGCAAAUAUTT against Olfm5", "z-score": -0.859},
      {"sequence": "GGAUAAAGCCACAUUUGGUTT against Apoh", "z-score": -0.483},
      {"sequence": "GCAUACCCUAUUUAGUUUUTT against Gpr33", "z-score": -0.00896},
      {"sequence": "GGACUUUACAGACACUUUUTT against Kdm1b", "z-score": -1.57},
      {"sequence": "GGCUCUUCACUCAUGUAUGTT against Olfr703", "z-score": -0.931}
    ]}
  ]
}
